Results from PMC4552634, “A New Set of Chemical Starting Points with Plasmodium falciparum Transmission-Blocking Potential for Antimalarial Drug Discovery” (PLoS ONE, 2015).
Like-named read-outs stand apart in the source and are kept apart here. Screen size: about 13,000 compounds; about 3,200 (25%) showed an effect of 50% or more. This is one part of the list.

Test system: P. falciparum stage V gametocytes
Parameters: BacTiter-Glo ATP luminescence viability of purified stage V gametocytes in 384-well plates, per cent inhibition versus DMSO
Details: 48 h, 5 µM, inhibitor

| SMILES | % Inhibition [%] | % Inhibition (% Inhibition) [%] |
| --- | --- | --- |
| CN(C)C(=S)NN=Cc1cccc(O)c1O [TCMDC-137879] | 23.09 | – |
| CCC[C@@H]([C@@H](CC(C)C)C(=O)N[C@@H](CCCNc1nccc(C(F)(F)F)n1)C(=O)Nc1nccs1)N(O)C=O [TCMDC-137458] | 53.7 | – |
| COc1cccc(/C=C/C(=O)NC2CCC(CN3CCC(c4c[nH]c5ccccc45)CC3)CC2)c1 (stereo not drawn) [TCMDC-139718] | – | 98.17 |
| COc1ccc(C=CC(=O)NC2CCC(CN3CCC(c4c[nH]c5ccccc45)CC3)CC2)cc1 (stereo not drawn) [TCMDC-139933] | – | 46.2 |
| COc1cc(/C=C/C(=O)NC2CCC(CN3CCC(c4c[nH]c5ccccc45)CC3)CC2)ccc1O (stereo not drawn) [TCMDC-139756] | – | -29.87 |
| COc1ccccc1N=C1SC(=Cc2cn(CC(=O)N3CCCc4ccccc43)c3ccccc23)C(=O)N1C1CCCCC1 [TCMDC-124809] | 13.24 | – |
| COc1ccc(CCNCc2cc3c(C(C)(C)C)nn(-c4ccc(Cl)cc4)c3[nH]c2=O)cc1OC [TCMDC-125351] | 40.9 | – |
| Cc1cc(N[C@@H](Cc2ccccc2)C(=O)NCCc2ccccc2)nc(NCCc2ccc(F)cc2)n1 [TCMDC-134867] | 49.67 | – |
| N#Cc1ccc2c(c1)CCN(CCC1CCC(NC(=O)/C=C/c3ccc(F)c4ccccc34)CC1)CC2 (stereo not drawn) [TCMDC-139664] | -16.56 | – |
| CN1CCC(C(=O)Nc2ccc(-c3cccc(-c4nc5ccc(F)cc5[nH]4)c3)cc2)CC1 [TCMDC-132180] | 28.01 | – |
| COc1cc(/C=C/C(=O)NC2CCC(CN3CCC(c4c[nH]c5ccccc45)CC3)CC2)ccc1O (stereo not drawn) [TCMDC-139766] | – | -65.69 |
| Clc1ccc(CCNCCCCCCNCCc2ccc3c(c2)OCO3)cc1 [TCMDC-132042] | 88.67 | – |
| Cc1ccc(-c2cc(C(=O)Nc3ccc(S(=O)(=O)N4CCCCC4C)cc3)[nH]n2)c(O)c1 (stereo not drawn) [TCMDC-124908] | -44.76 | – |
| CCCC(C)Nc1nc(C)cc(N[C@@H](CC(C)C)C(=O)NCCOc2ccccc2)n1 (stereo partly drawn) [TCMDC-134898] | -16.46 | – |
| CC(C)CNCc1cccc(-c2cccc(CNC3CCN(Cc4ccccc4)CC3)c2)c1 [TCMDC-140479] | 106.4 | – |
| N#CC(CC(=O)c1ccc(Cl)cc1)c1cccc(F)c1 (stereo not drawn) [TCMDC-123760] | 17.52 | – |
| O=C(Nc1ccc(Cn2ncc(N3CCCNCC3)c(Cl)c2=O)cc1)Nc1ccc(SC(F)(F)F)cc1 [TCMDC-133320] | -14.71 | – |

| SMILES | % Inhibition [%] | % Inhibition (% Inhibition) [%] |
| --- | --- | --- |
| C[C@H](Cc1ccc(OCCCCCCOc2ccccc2)cc1)NC[C@@H](O)c1cc(Br)no1 [TCMDC-131567] | 65.38 | – |
| CCc1nc(N)nc(N)c1-c1ccc(C(C)(C)C)cc1 [TCMDC-137367] | 5.64 | – |
| O=C(Nc1cc(=O)[nH]c2nc(-c3ccccc3)nn12)C1CCCCC1 [TCMDC-125474] | 2.661 | – |
| O=C(/C=C/c1cc(C(F)(F)F)ccc1F)NCCCCCN1CCC(c2c[nH]c3ccccc23)CC1 [TCMDC-140010] | -22 | – |
| Nc1nc(N)c2c(ccc3nn(Cc4cccnc4)cc32)n1 [TCMDC-137968] | -0.02415 | – |
| O=C(NCC1CCC(C(=O)NC2CCCc3ccccc32)CC1)c1ccc(O)c(-c2cccc([N+](=O)[O-])c2)c1 (stereo not drawn) [TCMDC-140882] | 10.62 | – |
| COc1ccc2nccc(N(C)CC3(O)CCC(NCc4ccc5c(n4)NC(=O)CS5)CC3)c2n1 (stereo not drawn) [TCMDC-134496] | 10.91 | – |
| COc1ccc(-c2ccc(NC(=O)c3cccc(Cl)c3)cc2)cc1CN1CCN(C)CC1 [TCMDC-132526] | 82.79 | – |
| COc1cc2nc(Nc3ccc(C)cc3)nc(Nc3ccc(C)cc3)c2cc1OC.Cl [TCMDC-138540] | 91.22 | – |
| O=C(Cc1cnc[nH]1)Nc1cccc(-c2cccc(-c3nc4ccc(F)cc4[nH]3)c2)c1 [TCMDC-136943] | 10.3 | – |
| O=C(/C=C/c1ccc(Cl)c(Cl)c1)N1CCC(CN2CCC(c3c[nH]c4cc5c(cc34)OCO5)CC2)CC1 [TCMDC-139838] | -10.77 | – |
| O=C(/C=C/c1cccc2ccccc12)NC1CCC(CN2CCC(c3c[nH]c4ccccc34)CC2)CC1 (stereo not drawn) [TCMDC-139721] | – | -23.68 |
| CCC(C)NC(=O)Nc1ccc(-c2cccc(-c3nc4ccc(C(F)(F)F)cc4[nH]3)c2)cc1 (stereo not drawn) [TCMDC-133240] | 1.328 | – |
| CCCOc1c(CCNCCCCNCCc2ccc3ccccc3c2OCCC)ccc2ccccc12 [TCMDC-137950] | 113.4 | – |
| CC(C)COc1ccc(Cl)cc1Cc1nc(-c2nc3ccc(CN4CCN(C)CC4)cc3[nH]2)co1 [TCMDC-136812] | 12.89 | – |
| COc1ccc(C=CC(=O)NC2CCC(CN3CCC(c4c[nH]c5ccccc45)CC3)CC2)cc1 (stereo not drawn) [TCMDC-139949] | – | 103.1 |
